For 15 compounds, inhibition results are on record in ChEMBL document CHEMBL3433997, “St. Jude Leishmania screening dataset” (2016).

In this assay the target is Solute carrier family 2, facilitated glucose transporter member 1 (Homo sapiens) (UniProt P11166). As to the kind of experiment: ST_JUDE_LEISH: Cytotoxicity at 2uM final concentration against transgenic Leishmania Mexicana promastigotes LmGLUT1 that are glucose transport deficient and complemented with the human glucose transporter GLUT1. Activity is measured by DNA content using SYBR green in vitro. It is filed as functional.
Sequence of Solute carrier family 2, facilitated glucose transporter member 1 (Homo sapiens) (P11166 whole entry): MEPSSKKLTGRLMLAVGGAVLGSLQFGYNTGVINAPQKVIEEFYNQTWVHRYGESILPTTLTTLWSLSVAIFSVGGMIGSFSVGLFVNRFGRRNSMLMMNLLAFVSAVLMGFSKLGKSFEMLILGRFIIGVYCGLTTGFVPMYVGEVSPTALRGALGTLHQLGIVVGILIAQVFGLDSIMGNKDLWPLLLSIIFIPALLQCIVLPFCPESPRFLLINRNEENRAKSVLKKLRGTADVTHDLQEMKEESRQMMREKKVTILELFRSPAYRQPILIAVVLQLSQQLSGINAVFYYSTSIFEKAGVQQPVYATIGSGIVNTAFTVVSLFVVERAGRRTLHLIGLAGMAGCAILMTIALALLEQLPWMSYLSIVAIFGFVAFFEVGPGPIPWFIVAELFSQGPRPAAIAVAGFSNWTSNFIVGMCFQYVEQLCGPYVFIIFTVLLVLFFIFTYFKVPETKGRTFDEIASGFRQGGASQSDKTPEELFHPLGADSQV
The term inhibition denotes the change of the read-out against control, counted positive when it falls. On to `Cc1sc(C)c(CNCCCNc2cc(=O)c3ccccc3[nH]2)c1Br`, for which the inhibition was determined as 2.08%.
For `C=CCC(C(=O)Nc1ccnc2ccc(OC)cc12)C1CCN(CCCCCCC)CC1` (stereo not given) the value was 1.74%.
For `CCCCCCCN1CC[C@@H](CCCc2ccnc3ccc(OC)cc23)[C@@H](CNC)C1` the value was 0.83%; for `COc1cc2c(cc1C(F)(F)F)N(C(=O)Nc1cc(F)c(F)c(-c3cccnc3)c1)CC2`, 10.1%.
The value for `O=C(Nc1cc(Cl)ccc1O)c1cnn2c(C(F)(F)F)cc(-c3cccs3)nc12` was 2.61%; that for `O=C(Nc1ccc(Oc2ccccc2)cc1)N(Cc1ccc(-c2ccc(CN3CCNCC3)cc2)cc1)C1CCN(Cc2ccccc2)CC1` was -1.93%.
On to `CNC(=O)c1cc(F)c(F)cc1Nc1nc(Nc2cccc(CS(C)(=O)=O)c2)ncc1Cl`, for which the inhibition came to 1.41%.
The value for `COc1ccccc1C1CC(c2ccccc2)=NN1C(=O)c1ccccc1` (stereo not given) was -3.13%; that for `Cc1nc(-c2ccc(-c3ccc(NC(=O)Nc4ccc(I)c(OCCN(C)C)c4)cc3)c(C)c2)no1` was 7%.
`Cc1cc(NCCc2ccccc2)nc(N/C(=N/CC(=O)OC(C)(C)C)Nc2ccc(C(F)(F)F)cc2)n1`: the inhibition was 4.08%.
The value for `Oc1c(C=Nn2cnnc2)sc2ccccc12` was -0.72%.
The value for `CC(C)c1ccc(NC(=O)c2ccc(C(=O)NC3CCN(CC4CCCCC4)C3)cc2)cc1` (stereo not given) was 3.72%; that for `NC(=O)c1cccc(Nc2nccc(Nc3ccc(Oc4c(Cl)cccc4Cl)c(Cl)c3)n2)c1` was 9.27%; that for `Cc1cc(N[C@@H](Cc2ccccc2)C(=O)Nc2ccccc2)nc(NCCc2ccc(F)cc2)n1` was 3.66%.
For `O=C(NCc1ccc(F)cc1)c1ccc(N2CCN(c3ccncc3)CC2)cn1` the value was 2.68%.
